Where a name gives a salt, the structure may show the parent alone.

This assay has as its system Danio rerio larvae (5 dpf). As to the kind of experiment: optomotor response to green moving lines, difference vs DMSO (percentage points (treated minus DMSO)); higher = more of the behaviour than the DMSO vehicle control. Particulars: 10 µM; exposure time: 3 h pre-incubation + 3 h imaging. On the procedure: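 5-dpf wild-type zebrafish larvae were imaged in 96-well plates. They were treated with 190 Tocris FDA-approved drugs at 10 µM (1 µl/ml DMSO) for 3 h before and 3 h during imaging at 28.5 °C, 48 larvae per drug. Automated image analysis gave % time moving and optomotor responses. Values are drug group mean minus DMSO vehicle mean (n=844), in percentage points, for 10 behaviours.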
For the compound `CC(O)(CS(=O)(=O)c1ccc(F)cc1)C(=O)Nc1ccc(C#N)c(C(F)(F)F)c1` (stereo unspecified) [Bicalutamide], the “optomotor response to green moving lines” value came to 1.12.

Turning to `N[C@@H]1C[C@H]1c1ccccc1` [Tranylcypromine hydrochloride], the “optomotor response to green moving lines” value is 0.888.

Regarding `CC(C)C[C@H]1C(=O)N2CCC[C@H]2[C@]2(O)O[C@](NC(=O)[C@@H]3C=C4c5cccc6[nH]c(Br)c(c56)C[C@H]4N(C)C3)(C(C)C)C(=O)N12` [Bromocriptine mesylate], the “optomotor response to green moving lines” value was -20.3.

As for `COc1cc2c(cc1OC)C1CC(=O)C(CC(C)C)CN1CC2` (stereo unspecified) [Tetrabenazine], the “optomotor response to green moving lines” value is -9.74.

With `C=CCN1C[C@H](C(=O)N(CCCN(C)C)C(=O)NCC)C[C@@H]2c3cccc4[nH]cc(c34)C[C@H]21` [Cabergoline], the “optomotor response to green moving lines” value is -10.2.

As for `C=C1C[C@@H]2[C@H](CC[C@]3(C)C(=O)CC[C@@H]23)[C@@]2(C)C=CC(=O)C=C12` [Exemestane], the “optomotor response to green moving lines” value stood at 9.98.

In the case of `COc1ccc(C(CN(C)C)C2(O)CCCCC2)cc1` (stereo unspecified) [Venlafaxine hydrochloride], the “optomotor response to green moving lines” value was found to be 1.84.

For the compound `CC[C@@H](C(N)=O)N1CCCC1=O` [Levetiracetam], the “optomotor response to green moving lines” value is 4.63.

For `CCN(C)C(=O)Oc1cccc([C@H](C)N(C)C)c1` [Rivastigmine tartrate], the “optomotor response to green moving lines” value is -8.15.

As to `O=c1[nH]c2ccccc2n1C1CCN(CCCC(c2ccc(F)cc2)c2ccc(F)cc2)CC1` [Pimozide], the “optomotor response to green moving lines” value was -16.3.

For the compound `CN1C[C@H](C(=O)N[C@]2(C)O[C@@]3(O)[C@@H]4CCCN4C(=O)[C@H](Cc4ccccc4)N3C2=O)C[C@@H]2c3cccc4[nH]cc(c34)C[C@H]21` [Dihydroergotamine mesylate], the “optomotor response to green moving lines” value was 16.2.

These data come from the supplement of paper PMC9023506.
